“And” between values parts separate entries of the source, which are not always exact repeats. Identical values can stand only once. About 83,000 compounds went through this panel and 20% of them were active in at least one assay; those are over-represented in the sample as a whole.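 Growth was measured after 48 h exposure to one concentration of compound in 96-well plates. Values under 10 count as active.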 The source made the active and inactive calls.
Legend:
Assay in all cases: NCI-60 one-dose screen, 48 h (100 = growth as untreated, 0 = no growth, -100 = all killed)
HCT-15 colon = tested on: HCT-15 colon
HT29 colon = tested on: HT29 colon
SNB-75 CNS = tested on: SNB-75 CNS
SNB-19 CNS = tested on: SNB-19 CNS
U251 CNS = conditions: 10 µM unless noted
PC-3 prostate = tested on: PC-3 prostate
SK-MEL-5 melanoma = conditions: 10 µM unless noted
UACC-62 melanoma = tested on: UACC-62 melanoma
LOX IMVI melanoma = conditions: 10 µM unless noted
SK-MEL-28 melanoma = tested on: SK-MEL-28 melanoma

Measured: growth

Nc1nc(=S)c2[nH]cnc2[nH]1
active: HT29 colon; 10 µM unless noted 9.45% and 8.24% | SK-MEL-5 melanoma -2% and -29% | UACC-62 melanoma; 10 µM -21.9% | UACC-62 melanoma; 250 µM -67.7% and -100% | LOX IMVI melanoma 8.31% and 5.43%
inactive: HCT-15 colon; 10 µM unless noted 13% and 12.5% | SNB-75 CNS; 10 µM unless noted 29.1% and 26.5% | SNB-19 CNS; 10 µM unless noted 98.2% and 102% | U251 CNS 47.2% and 51% | PC-3 prostate; 10 µM unless noted 33.2% and 32.1% | SK-MEL-28 melanoma; 10 µM unless noted 29%

COC(=O)c1nc(N)nc(C(=O)OC)c1C(=O)c1ccc(F)cc1
inactive: HCT-15 colon; 10 µM unless noted 103% | HT29 colon; 10 µM unless noted 115% | SNB-75 CNS; 10 µM unless noted 99.1% | SNB-19 CNS; 10 µM unless noted 103% | U251 CNS 102% | PC-3 prostate; 10 µM unless noted 104% | SK-MEL-5 melanoma 103% | UACC-62 melanoma; 10 µM unless noted 105% | LOX IMVI melanoma 98.6% | SK-MEL-28 melanoma; 10 µM unless noted 115%

CC(C)(C)OC(=O)CC1(O)CCCCC1
inactive: HCT-15 colon; 10 µM unless noted 105% | HT29 colon; 10 µM unless noted 111% | SNB-75 CNS; 10 µM unless noted 90.8% | SNB-19 CNS; 10 µM unless noted 106% | U251 CNS 104% | PC-3 prostate; 10 µM unless noted 96.8% | SK-MEL-5 melanoma 95.7% | UACC-62 melanoma; 10 µM unless noted 103% | LOX IMVI melanoma 102% | SK-MEL-28 melanoma; 10 µM unless noted 105%

O=c1ccn2c(n1)OC1CC2OC1COC(c1ccccc1)(c1ccccc1)c1ccccc1 (configuration not stated)
inactive: HCT-15 colon; 10 µM 97% | HCT-15 colon; 100 µM 101% | HT29 colon; 10 µM 108% | HT29 colon; 100 µM 106% | SNB-75 CNS; 10 µM 107% | SNB-75 CNS; 100 µM 95.6% | SNB-19 CNS; 10 µM 111% | SNB-19 CNS; 100 µM 91.8% | U251 CNS 89.2% [100 µM] | PC-3 prostate; 10 µM 84.1% | PC-3 prostate; 100 µM 63.1% | UACC-62 melanoma; 10 µM 103% | UACC-62 melanoma; 100 µM 44.5% | SK-MEL-28 melanoma; 10 µM 118% | SK-MEL-28 melanoma; 100 µM 74.3%

Cc1onc(-c2c(F)cccc2Cl)c1-c1ncc(-c2ccc(Cl)cc2)o1
25.4% (inactive) and 6.61% (active): SK-MEL-5 melanoma
inactive: HCT-15 colon; 10 µM unless noted 29.5% and 16.4% | HT29 colon; 10 µM unless noted 23.3% and 21.8% | SNB-75 CNS; 10 µM unless noted 84% and 62% | SNB-19 CNS; 10 µM unless noted 80.7% and 40% | U251 CNS 41.1% | PC-3 prostate; 10 µM unless noted 31% and 34.5% | UACC-62 melanoma; 10 µM unless noted 29.7% and 32.2% | LOX IMVI melanoma 12.5% | SK-MEL-28 melanoma; 10 µM unless noted 68.8% and 50.2%

COc1cc([C@@H]2c3cc4c(cc3[C@H](O)[C@H]3COC(=O)[C@@H]23)OCO4)cc(OC)c1OC
inactive: HCT-15 colon; 10 µM unless noted 29.2% and 10.5% | SNB-75 CNS; 10 µM unless noted 19.4% and 12.9% | SNB-19 CNS; 10 µM unless noted 27.3% and 12.9% | U251 CNS 16.4% and 26.2% | UACC-62 melanoma; 10 µM unless noted 19.9% and 68.1% | LOX IMVI melanoma 23.3% and 15.6%
26.9% (inactive) and 6.21% (active): PC-3 prostate; 10 µM unless noted
active: HT29 colon; 10 µM unless noted 2.22% and -8.13% | SK-MEL-5 melanoma -27.1% and -44%
28.4% (inactive) and -24% (active): SK-MEL-28 melanoma; 10 µM unless noted

O=c1[nH]nnc2cc(Cl)ccc12
inactive: HCT-15 colon; 10 µM unless noted 93.9% and 104% | HT29 colon; 10 µM unless noted 109% and 129% | SNB-75 CNS; 10 µM unless noted 87.1% and 83% | SNB-19 CNS; 10 µM unless noted 104% and 103% | U251 CNS 97.3% and 93.8% | PC-3 prostate; 10 µM unless noted 103% and 90.7% | SK-MEL-5 melanoma 100% | UACC-62 melanoma; 10 µM unless noted 99.8% and 101% | LOX IMVI melanoma 101% | SK-MEL-28 melanoma; 10 µM unless noted 117% and 109%

CS/C(=C\c1ccc(C(=O)c2ccc(C)cc2)n1C)S(C)=O (configuration not stated)
inactive: HCT-15 colon; 10 µM 87.6% | HCT-15 colon; 100 µM 55.1% | HT29 colon; 10 µM 94% | HT29 colon; 100 µM 81.2% | SNB-75 CNS; 10 µM 96.1% | SNB-75 CNS; 100 µM 100% | SNB-19 CNS; 10 µM 91.3% | SNB-19 CNS; 100 µM 77.5% | U251 CNS 74.7% [100 µM] | PC-3 prostate; 10 µM 76.6% | PC-3 prostate; 100 µM 71.1% | UACC-62 melanoma; 10 µM 83.3% | UACC-62 melanoma; 100 µM 61.4% | LOX IMVI melanoma 99.4% | SK-MEL-28 melanoma; 10 µM 84.7% | SK-MEL-28 melanoma; 100 µM 74.9%

N#CC(=S)Nc1ccc(Cl)c(Cl)c1
inactive: HCT-15 colon; 10 µM unless noted 13.6% | HT29 colon; 10 µM unless noted 12.5% | PC-3 prostate; 10 µM unless noted 23.1% | SK-MEL-28 melanoma; 10 µM unless noted 25.2%
active: SNB-75 CNS; 10 µM unless noted -3.27% | SNB-19 CNS; 10 µM unless noted 4.95% | U251 CNS 9.34% | SK-MEL-5 melanoma -61.7% | UACC-62 melanoma; 10 µM 5.74% | UACC-62 melanoma; 100 µM -12.1% and -100%

CC(=O)Oc1ccc(C(c2ccc(OC(C)=O)cc2)c2ccccn2)cc1
active: SK-MEL-5 melanoma -7.6%
inactive: HCT-15 colon; 10 µM unless noted 84.3% and 76.4% | HT29 colon; 10 µM unless noted 91.8% and 87.1% | SNB-75 CNS; 10 µM unless noted 56.7% and 80.9% | SNB-19 CNS; 10 µM unless noted 104% and 98.8% | U251 CNS 96% and 96.2% | PC-3 prostate; 10 µM unless noted 73.6% and 68.9% | UACC-62 melanoma; 10 µM unless noted 96.5% and 89.4% | LOX IMVI melanoma 90.3% and 77.5% | SK-MEL-28 melanoma; 10 µM unless noted 107%

CCc1ccccc1-n1[nH]c(C)c(C=N)c1=O
inactive: HCT-15 colon; 10 µM unless noted 98.3% | HT29 colon; 10 µM unless noted 114% | SNB-75 CNS; 10 µM unless noted 101% | SNB-19 CNS; 10 µM unless noted 104% | U251 CNS 109% | PC-3 prostate; 10 µM unless noted 94.7% | SK-MEL-5 melanoma 104% | UACC-62 melanoma; 10 µM unless noted 101% | LOX IMVI melanoma 99.1% | SK-MEL-28 melanoma; 10 µM unless noted 110%

c1ccc2c[n+](Cc3ccc4ccccc4n3)ccc2c1
inactive: HCT-15 colon; 10 µM unless noted 106% | HT29 colon; 10 µM unless noted 57.2% | SNB-75 CNS; 10 µM unless noted 79.7% | SNB-19 CNS; 10 µM unless noted 71.2% | U251 CNS 55.4% | PC-3 prostate; 10 µM unless noted 50.9% | SK-MEL-5 melanoma 15.1% | UACC-62 melanoma; 10 µM unless noted 90% | LOX IMVI melanoma 88.8% | SK-MEL-28 melanoma; 10 µM unless noted 87.6%

CC1(C)OC(=O)C(=Cc2ccc(C#N)cc2)C(=O)O1
inactive: HCT-15 colon; 10 µM unless noted 109% and 104% | HT29 colon; 10 µM unless noted 97.7% and 100% | SNB-75 CNS; 10 µM unless noted 97% and 96.4% | SNB-19 CNS; 10 µM unless noted 98.9% and 101% | U251 CNS 89.7% | PC-3 prostate; 10 µM unless noted 84.3% and 99.2% | SK-MEL-5 melanoma 95.6% | UACC-62 melanoma; 10 µM unless noted 101% and 117% | LOX IMVI melanoma 103% | SK-MEL-28 melanoma; 10 µM unless noted 114% and 101%

Cc1ccc(NC(=S)N/C=C(\c2ccccc2)S(=O)Cc2ccccc2)c(C)c1 (configuration not stated)
inactive: HCT-15 colon; 10 µM unless noted 103% | HT29 colon; 10 µM unless noted 108% | SNB-75 CNS; 10 µM unless noted 87.2% | SNB-19 CNS; 10 µM unless noted 100% | U251 CNS 87.9% | PC-3 prostate; 10 µM unless noted 86% | SK-MEL-5 melanoma 98.7% | UACC-62 melanoma; 10 µM unless noted 92.2% | LOX IMVI melanoma 102% | SK-MEL-28 melanoma; 10 µM unless noted 112%

CCN(C)c1ccccc1
inactive: HCT-15 colon; 10 µM unless noted 101% | HT29 colon; 10 µM unless noted 103% | SNB-75 CNS; 10 µM unless noted 79.2% | SNB-19 CNS; 10 µM unless noted 106% | U251 CNS 99% | PC-3 prostate; 10 µM unless noted 95.8% | SK-MEL-5 melanoma 100% | UACC-62 melanoma; 10 µM unless noted 103% | LOX IMVI melanoma 98.4% | SK-MEL-28 melanoma; 10 µM unless noted 105%

Cc1ccc([N+](=O)[O-])cc1Br
inactive: HCT-15 colon; 10 µM unless noted 101% | HT29 colon; 10 µM unless noted 70.7% | SNB-75 CNS; 10 µM unless noted 104% | SNB-19 CNS; 10 µM unless noted 97.9% | U251 CNS 96.4% | PC-3 prostate; 10 µM unless noted 94.8% | SK-MEL-5 melanoma 99.8% | UACC-62 melanoma; 10 µM unless noted 95.8% | LOX IMVI melanoma 105% | SK-MEL-28 melanoma; 10 µM unless noted 104%

COC(=O)c1ccccc1Cl
inactive: HCT-15 colon; 10 µM unless noted 100% | HT29 colon; 10 µM unless noted 111% | SNB-75 CNS; 10 µM unless noted 96.6% | SNB-19 CNS; 10 µM unless noted 108% | U251 CNS 97.4% | PC-3 prostate; 10 µM unless noted 96.9% | SK-MEL-5 melanoma 103% | UACC-62 melanoma; 10 µM unless noted 104% | LOX IMVI melanoma 98.6% | SK-MEL-28 melanoma; 10 µM unless noted 115%

CCCCOC1NC(=O)NC(=O)C1(F)C(=O)OCC (configuration not stated)
inactive: HCT-15 colon; 10 µM unless noted 70% and 48.2% | HT29 colon; 10 µM unless noted 74.1% and 52.3% | SNB-75 CNS; 10 µM unless noted 78% and 81.8% | SNB-19 CNS; 10 µM unless noted 101% and 82.6% | U251 CNS 91.6% | PC-3 prostate; 10 µM unless noted 88.4% and 85.6% | SK-MEL-5 melanoma 81% and 66.9% | UACC-62 melanoma; 10 µM unless noted 72% and 52.8% | LOX IMVI melanoma 73.5% and 52.5% | SK-MEL-28 melanoma; 10 µM unless noted 83.4% and 70.7%

NCCCCCC(=O)O
inactive: HCT-15 colon; 10 µM unless noted 103% [middle of 4 runs] | HT29 colon; 10 µM unless noted 100% [middle of 4 runs] | SNB-75 CNS; 10 µM unless noted 93.6% [middle of 4 runs] | SNB-19 CNS; 10 µM unless noted 103% [middle of 4 runs] | U251 CNS 107% and 104% and 91.4% | PC-3 prostate; 10 µM unless noted 106% [middle of 4 runs] | SK-MEL-5 melanoma 108% and 109% and 110% | UACC-62 melanoma; 10 µM unless noted 112% [middle of 4 runs] | LOX IMVI melanoma 100% [middle of 4 runs] | SK-MEL-28 melanoma; 10 µM unless noted 112% and 109% and 119%

Source: PubChem BioAssay (NCI)
